Where “and” joins values, the source holds several entries; their conditions need not be identical. Equal values may be shown once. In all, about 5,500 compounds went through this assay and about 2,000 (36%) were called active. Inconclusive results (about 18%) are left out. No stated cut-off is given here; in the data, active means normalized growth mostly below about 0.91 (no sharp cut-off); inconclusive means no clear call, values can overlap the other calls; inactive means mostly above about 0.92. Some of the results follow.
Experiment: chemical genetic growth profiling, strain panel (AID 1159580);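 further: tested at 20 µM; growth read once vehicle control cultures reached saturation at 30 °C; 1 = growth at the plate median or of vehicle wells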
Conditions: S. cerevisiae deletion strains, growth OD

Measured: normalized growth

NCC(CC(=O)O)c1ccc(Cl)cc1 (configuration not stated)
inactive: locus YAL013W, strain DEP1, stronger effect = lower value 1.02 | locus YAL021C, strain ccr4, stronger effect = lower value 0.99 | locus YAL026C, strain drs2, stronger effect = lower value 0.997 | locus YAL030W, strain snc1, stronger effect = lower value 1 | locus YAL040C, strain CLN3, stronger effect = lower value 1.03 | locus YBL061C, strain skt5, stronger effect = lower value 1 | locus YBR009C, strain hhf1, stronger effect = lower value 0.968 | locus YBR021W, strain FUR4, stronger effect = lower value 1.04 | locus YBR023C, strain chs3, stronger effect = lower value 0.997 | locus YBR171W, strain sec66, stronger effect = lower value 1.01 | locus YBR229C, strain ROT2, stronger effect = lower value 1.01 | locus YBR231C, strain swc5, stronger effect = lower value 1.01 | locus YBR279W, strain paf1, stronger effect = lower value 0.994 | locus YCL011C, strain gbp2, stronger effect = lower value 0.992 | locus YCL016C, strain dcc1, stronger effect = lower value 0.976 | locus YCL029C, strain bik1, stronger effect = lower value 0.993 | locus YCL061C, strain MRC1 (second series), stronger effect = lower value 0.981 | locus YCL069W, strain vba3, stronger effect = lower value 0.994 | locus YCR088W, strain abp1, stronger effect = lower value 1 | locus YDL005C, strain med2, stronger effect = lower value 1 | locus YDL035C, strain GPR1, stronger effect = lower value 1.05 | locus YDL040C, strain nat1, stronger effect = lower value 0.995 | locus YDL074C, strain BRE1, stronger effect = lower value 1.03 | locus YDL101C, strain DUN1, stronger effect = lower value 1.01 | locus YDL185W, strain tfp1, stronger effect = lower value 0.993 | locus YDL192W, strain arf1, stronger effect = lower value 0.991 | locus YDR001C, strain nth1, stronger effect = lower value 0.995 | locus YDR069C, strain doa4, stronger effect = lower value 1.02 | locus YDR101C, strain arx1, stronger effect = lower value 0.979 | locus YDR137W, strain rgp1, stronger effect = lower value 0.98 | locus YDR150W, strain NUM1, stronger effect = lower value 1.01 | locus YDR159W, strain sac3, stronger effect = lower value 0.945 | locus YDR162C, strain NBP2, stronger effect = lower value 1.04 | locus YDR195W, strain ref2 0.995 | locus YDR297W, strain sur2, stronger effect = lower value 1.01 | locus YDR318W, strain mcm21, stronger effect = lower value 0.993 | locus YDR334W, strain swr1, stronger effect = lower value 1 | locus YDR335W, strain msn5, stronger effect = lower value 1 | locus YDR388W, stronger effect = lower value 0.99 | locus YDR392W, strain spt3, stronger effect = lower value 0.928 | locus YDR502C, strain sam2, stronger effect = lower value 0.991 | locus YEL003W, strain gim4, stronger effect = lower value 0.996 | locus YEL037C, strain rad23, stronger effect = lower value 0.998 | locus YEL061C, strain CIN8 (second series), stronger effect = lower value 1.01 | locus YEL061C, strain CIN8, stronger effect = lower value 1.01 | locus YER002W, strain NOP16, stronger effect = lower value 0.992 | locus YER015W, strain faa2, stronger effect = lower value 1 | locus YER016W, strain bim1, stronger effect = lower value 0.975 | locus YER110C, stronger effect = lower value 0.978 | locus YER111C, strain swi4, stronger effect = lower value 0.989 | locus YER155C, strain BEM2 (second series), stronger effect = lower value 1.02 | locus YER155C, strain BEM2, stronger effect = lower value 1.02 | locus YER167W, strain BCK2, stronger effect = lower value 1.02 | locus YFR010W, strain ubp6, stronger effect = lower value 1.01 | locus YGL078C, strain dbp3, stronger effect = lower value 0.984 | locus YGL086W, strain mad1, stronger effect = lower value 0.988 | locus YGL167C, strain pmr1, stronger effect = lower value 0.99 | locus YGL173C, strain kem1, stronger effect = lower value 1 | locus YGL227W, strain vid30, stronger effect = lower value 1 | locus YGL240W, strain doc1, stronger effect = lower value 1.03 | locus YGL248W, strain PDE1, stronger effect = lower value 1.02 | locus YGL253W, strain hxk2, stronger effect = lower value 0.966 | locus YGR078C, strain PAC10, stronger effect = lower value 1.01 | locus YGR135W, strain pre9, stronger effect = lower value 0.987 | locus YGR229C, strain SMI1, stronger effect = lower value 0.955 | locus YGR252W, strain gcn5, stronger effect = lower value 0.966 | locus YHR013C, strain ard1, stronger effect = lower value 0.982 | locus YHR027C, strain rpn1, stronger effect = lower value 0.98 | locus YHR030C, strain SLT2, stronger effect = lower value 1.01 and 1.05 | locus YHR079C, strain IRE1 (second series), stronger effect = lower value 0.984 | locus YHR079C, strain IRE1, stronger effect = lower value 1.06 | locus YHR094C, strain hxt1, stronger effect = lower value 0.985 | locus YHR129C, strain ARP1, stronger effect = lower value 1.01 | locus YHR142W, strain chs7, stronger effect = lower value 0.958 | locus YHR200W, strain rpn10, stronger effect = lower value 0.987 | locus YIL066C, strain RNR3, stronger effect = lower value 1.04 | locus YIL073C, strain SPO22, stronger effect = lower value 0.986 | locus YIL125W, strain kgd1, stronger effect = lower value 0.977 | locus YIR030C, strain dcg1, stronger effect = lower value 1 | locus YJL092W, strain hpr5, stronger effect = lower value 1.01 | locus YJL095W, strain BCK1 (second series), stronger effect = lower value 1 | locus YJL095W, strain BCK1, stronger effect = lower value 1.01 and 1.06 | locus YJL115W, strain asf1, stronger effect = lower value 1.02 | locus YJL129C, strain trk1, stronger effect = lower value 1 | locus YJL134W, strain LCB3, stronger effect = lower value 1.01 | locus YJL154C, strain vps35, stronger effect = lower value 0.991 | locus YJL164C, strain tpk1, stronger effect = lower value 0.975 | locus YJL166W, strain qcr8, stronger effect = lower value 1.01 | locus YJL168C, strain set2, stronger effect = lower value 0.994 | locus YJL187C, strain SWE1 (second series), stronger effect = lower value 1.01 | locus YJR043C, strain POL32, stronger effect = lower value 1.03 | locus YJR066W, strain TOR1, stronger effect = lower value 0.996

— PubChem BioAssay AID1159580 (chemical genetic matrix, 2015)
